# Screening data as filed in PubChem BioAssay.
# HCMV antiviral: qHTS Assay for inhibitors of the human cytomegalovirus (HCMV). HFF cells, HCMV-luciferase reporter, 72 h; hits give low values. activity change, negative = inhibition, % at 57.5 µM. hit rate 4.5% among 410,000; in the data active = activity change below about -60%; inconclusive = no clear call, values can overlap the other calls; inactive = above about -39%; note: % is set by controls: 0 for no effect and ±100 for the full control effect
#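 HFF cells seeded 16 h at 37C, treated with compounds, infected with luciferase-reporter HCMV at MOI 1 PFU/cell; luciferase read at 72 h post infection, normalized to buffer-only and Salinomycin controls.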
# Sm TGR block: qHTS Assay for the Inhibitors of Schistosoma Mansoni Peroxiredoxins | Potency, µM (series often up to 114 µM), without a hit: at the top dose activity change, negative = inhibition, most hits filed as inhibitors | purified TGR, DTNB reduction, TNB absorbance 405 nm | hit rate 3% among 360,000; note: potency is the fitted concentration of half-maximal effect; % is set by controls: 0 for no effect and ±100 for the full control effect; nearly all actives have a fitted effect of over 60% in size
#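 First, TGR (20 nM dispensed) and NADPH were mixed with compound. Second, a 15 min room-temperature incubation followed. Third, further NADPH and then DTNB were added to start the reaction. Finally, TNB absorbance was monitored kinetically.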
# HCV inh: qHTS Assay for Inhibitors of Hepatitis C Virus (HCV); Huh7.5.1 HCVcc-Cre infection, luciferase reporter, 44 h; Potency, µM (titrated, usually from 41.8 µM), without a hit: top-dose activity change, negative = inhibition, actives largely listed as inhibitors; hit rate 3.4% among 340,000; AID 651820, 2012; note: potency is the fitted concentration of half-maximal effect; % is set by controls: 0 for no effect and ±100 for the full control effect
#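 Infectious HCV cell culture screen: compound-treated cells (1,000/well, pre-plated 4 h) are infected with HCVcc-Cre at roughly 0.5 moi and grown 44 h. Infection is quantified by luciferase signal after 15 min substrate incubation at room temperature.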
# Pf growth 48h: Primary qHTS for delayed death inhibitors of the malarial parasite plastid, 48 hour incubation; P. falciparum luciferase growth in erythrocytes, 48 h; Potency, µM (series often up to 28.7 µM), for inactives: top-dose activity change, negative = inhibition, usual class: inhibitors; hit rate 5.9% among 310,000; AID 504832, 2011; note: potency is the fitted concentration of half-maximal effect; % is set by controls: 0 for no effect and ±100 for the full control effect
#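 Erythrocytes infected with P. falciparum carrying an integrated firefly luciferase reporter (2% hematocrit, 0.1% parasitemia final) were exposed to compounds in RPMI 1640 with 0.5% Albumax at 37 C, 5% CO2. Growth inhibition was scored as reduced luminescence.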
# Pf growth 96h: Primary qHTS for delayed death inhibitors of the malarial parasite plastid, 96 hour incubation; Potency, µM (titrated, usually from 28.7 µM), inactives show top-dose activity change, negative = inhibition, most hits filed as inhibitors; hit rate 6.9% among 320,000; P. falciparum luciferase reporter growth, 96 h; note: potency is the fitted concentration of half-maximal effect; % is set by controls: 0 for no effect and ±100 for the full control effect
#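 Luminescence readout: decreased luciferase signal marks inhibited growth of reporter-expressing P. falciparum in infected red cells (2% hematocrit, 0.05% parasitemia final), exposed to compound two generations (96 h, 37 C, 5% CO2).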
# SARS PLpro yeast: qHTS of Yeast-based Assay for SARS-CoV PLP | hit rate 0.19% among 330,000 | S. cerevisiae expressing SARS-CoV PLpro, growth rescue | Potency, µM (top dose mostly 32.9 µM), for inactives: at the top dose activity, positive = growth rescue, usual class: activators | AID 485353, 2010; calls by dose curve; note: potency is the fitted concentration of half-maximal effect; 0% is about no effect; nearly all actives have a fitted effect of over 55% in size
# * hit, by the source's call; ? = inconclusive; . = not tested or not shown; [ ] = another dose, or the depositor's remark. Compounds with a hit are over-represented: about 15% of the library has one in this group of screens. Unless noted, calls come from the whole dose curve; as a rule, active = well fitted curve in the direction sought with a large enough effect; inconclusive = small, poorly fitted or top-dose-only effect, or another doubt; inactive = no such curve, though single readings can be large; an effect the other way counts as inactive or inconclusive.
SMILES,HCMV antiviral,Sm TGR block,HCV inh,Pf growth 48h,Pf growth 96h,SARS PLpro yeast
O=C(NCCCc1ccccc1)c1cccc(Br)c1,-9.2,.,?,.,.,.
CN1CCc2c(sc(NC(=O)c3cc4cc([N+](=O)[O-])ccc4s3)c2C(N)=O)C1,.,-21.5%,.,?,?,-5.3%
O=C(Nc1cccc(S(=O)(=O)N2CCCCC2)c1)c1c2c(nc3ccccc13)CCN(Cc1ccccc1)C2,-3.8,3.0%,?,2.94µM*,2.62µM*,-1.6%
Cc1nn(C(C)(C)C)c(OC(=O)c2c(F)cccc2F)c1Sc1ccccc1,-5.0,-0.2%,.,.,.,.
COc1ccc(/C=C/C(=O)NC(=S)NCCc2ccc(OC)c(OC)c2)cc1,-61.8*,2.7%,?,?,?,0.4%
CCOC(=O)c1oc2nc(CC(C)C)c3c(c2c1N)CCCC3,13.9,-18.6%,2.82µM*,?,?,-1.8%
CNC(=S)N1N=C(c2ccc(C)cc2)CC1c1ccc(Br)cc1 (stereo unspecified),7.4,4.9%,?,.,?,18.6%
CCc1nc(Nc2ccccc2)c2oc3ccccc3c2n1,-6.8,-18.9%,?,-14.9%,0.0%,-9.8%
CC(=O)Nc1ccc(NC(=O)CN2C(=O)CC(c3ccco3)Sc3ccccc32)cc1 (stereo unspecified),-105.1*,-1.1%,.,.,.,.
CCCCN1C(=O)C(CC(=O)NCCCN(C)C)CC(C(=O)N2CCOCC2)=C1C (stereo unspecified),5.6,.,.,.,.,.
N#CC1=C(N)OC2=C(CC/C2=C\c2ccc(F)cc2)C1c1ccc(F)cc1 (stereo unspecified),.,25.1µM*,-6.9%,-8.9%,-12.0%,-0.7%
COc1ccccc1C(=O)Nc1sc2c(c1C(N)=O)CCCC2,57.0,-0.6%,?,4.5%,?,-11.7%
O=C(OCc1cc([N+](=O)[O-])cc2c1OCOC2)c1ccccn1,-11.4,3.0%,-16.2%,8.5%,47.8%,-0.4%
CN(C)c1ccc(/C=N/N=C(N)N)cc1[N+](=O)[O-],?,.,0.5%,2.08µM*,281.1%,0.1%
CC(C)CCSc1nc2c(c(=O)[nH]c(=O)n2C)n1CCCc1ccccc1,-1.4,-4.8%,3.3%,0.3%,5.86µM*,-3.4%
Cc1cccc(NC(=S)NC2CC3CCCC(C2)N3Cc2cccs2)c1 (stereo unspecified),-30.4,-26.0%,?,?,10.4µM*,6.9%
O=C(O)C1CCCCC1C(=O)NCCc1ccc(Cl)cc1 (stereo unspecified),14.8,-3.8%,0.3%,13.9%,.,3.0%
CC1(C(=O)NS(=O)(=O)c2ccc(C#N)cc2)CCN1C(=O)C1(c2ccccc2)CCCC1 (stereo unspecified),6.7,.,.,.,.,.
C[C@@H](C(=O)Nc1ccc2ccccc2c1)[C@H]1C[C@]1(C)[C@H](NS(=O)(=O)c1ccccc1)c1ccccc1,-12.6,-9.6%,?,1.04µM*,?,-14.7%
CCc1cc(C(=O)NC2CCCN(Cc3ccccc3F)C2)n(C)n1 (stereo unspecified),-34.2,-17.1%,8.91µM*,2.8%,?,3.4%
O=C(c1cc2c(ccc3ccccc32)oc1=O)N1CCCC1,-89.6*,-7.6%,3.2%,4.6%,15.3%,-21.8%
CS(=O)(=O)Nc1nc2n(n1)C(c1ccccc1)C=C(c1ccc(Br)cc1)N2 (stereo unspecified),.,22.4µM*,10.7%,-7.2%,-2.5%,2.8%
CCOC(=O)C1=C(C)N(c2ccc(OC)cc2)C(=O)/C1=C\c1ccc(O)c(OCC)c1,-23.6,4.47µM*,-1.7%,?,-19.6%,-0.3%
CCC(CO)Oc1cc(NC(=O)c2ccccc2[N+](=O)[O-])c2ncn(C(C)C)c2c1 (stereo unspecified),-0.2,.,?,.,.,-1.2%
CCC1CN(C(=O)N2CCC(C(=O)Nc3cc(C)ccc3C)CC2)c2ccccc2O1 (stereo unspecified),28.0,-8.2%,.,.,.,.
SMILES,HCMV antiviral,Sm TGR block,HCV inh,Pf growth 48h,Pf growth 96h,SARS PLpro yeast
Cc1c(CCC(=O)O)c(=O)n2c([nH]c3ccccc32)c1C#N,-17.2,4.6%,15.1%,.,-45.8%,7.4%
CC(C)(C)c1nc(NC(=O)Nc2ccccc2)sc1Br,-97.3*,6.4%,?,?,?,-4.1%
COc1ccc(C)cc1NC(=O)/C=C/c1ccc(OC)c(S(=O)(=O)N2CCOCC2)c1,-21.7,-10.7%,?,9.28µM*,5.22µM*,-10.6%
CC(=O)NC1=NN(C(C)=O)C2(S1)C(=O)N(CC(C)C)c1ccc(C)cc12 (stereo unspecified),13.2,81.5%,18.3%,-6.7%,2.2%,-0.4%
COc1ccc(/C=C/c2ccc3ccccc3[n+]2C)cc1OC,.,6.4%,1.5%,1.17µM*,10.1%,-4.4%
C=CCOc1nc2c(c(=O)n(C)c(=O)n2C)n1Cc1ccccc1,-4.4,7.7%,-5.8%,-6.3%,-1.7%,2.7%
c1ccc2c(-c3nc(C4CCCCC4)no3)cc(-c3ccncc3)nc2c1,.,5.6%,8.91µM*,2.62µM*,?,-3.8%
CCN1C(=O)Cc2cc(S(=O)(=O)N3CCOCC3)ccc21,41.5,7.8%,-1.7%,24.6%,4.1%,2.0%
COc1ccc(-c2oc(=O)c3cc(OC)c(OC)cc3c2-c2cc(F)cc(OC)c2)cc1,7.3,0.0%,?,?,2.94µM*,-26.6%
O=C(O)CCC(=O)N1N=C(c2c(-c3ccccc3)c3cc(Cl)ccc3[nH]c2=O)CC1c1cccs1 (stereo unspecified),-37.7,-8.4%,22.4%,-13.9%,?,-5.0%
COc1ccccc1C(=O)NCCC(=O)N1CCCCCCC1,-24.3,-4.9%,28.3%,?,6.3%,-2.3%
COc1ccc(N2CCN(C(=O)COC(=O)COc3cc(C)cc(C)c3)CC2)cc1,-26.4,-5.3%,12.2%,-25.0%,14.2%,0.4%
NC(=O)C1CCCN(C(=O)CN2C(=O)NC(c3ccccc3)(c3ccccc3)C2=O)C1 (stereo unspecified),-5.3,-13.9%,8.9%,47.6%,44.2%,1.4%
CCOc1ccc(CNC(=O)c2cccc(NC(=O)N3CCSc4ncccc43)c2)cc1OC,?,0.6%,.,.,.,.
COC(=O)CC1C(=O)NCCN1C(=O)CSc1nnc(Nc2ccc(C)cc2)s1 (stereo unspecified),40.9,2.9%,-14.5%,.,7.38µM*,13.0%
Nc1c(C(=O)OCC2CCCO2)c2nc3ccccc3nc2n1C1CCCC1 (stereo unspecified),-16.8,?,?,10.4µM*,8.2%[5.75 µM],-6.3%
CCC(=O)C1=C(c2cccc(OC)c2)N(C(=O)CC)n2c(nnc2C2CCCCC2)S1,-91.5*,10.7%,.,.,.,.
CCOc1ccc(N2C(=O)CC(Sc3ccccc3C(=O)O)C2=O)c([N+](=O)[O-])c1 (stereo unspecified),-27.2,17.8µM*,-5.9%,-0.9%[5.75 µM],2.3%,-3.9%
Fc1ccc2[nH]c3c(N4CCN(C5CCCCC5)CC4)ncnc3c2c1,.,0.5%,.,2.33µM*,-0.3%,1.2%
